Sampled rows, rich in hits. Any-hit rate of the full collection: about 12%.
Sfp inh = Sfp phosphopantetheinyl transferase inhibition; Biochemical Sfp PPTase activity, qHTS; Potency, µM, for inactives: largest response in the series, negative = inhibition, usual class: inhibitors; Q9F4F7; 3.5% of 310,000 active; AID 1490;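 further: the enzyme is Sfp with the accession as filed and its product quenches rhodamine fluorescence; 0% = enzyme reaction without inhibitor and -100% = no enzyme wells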
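Buffer: 50 mM Hepes-Na pH 7.6, 10 mM MgCl2, 0.01% Nonidet P-40, 0.01% BSA. Enzyme 15 nM, pre-exposed to compound 15 min; substrates then added and fluorescence change tracked over 30 min.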
BAZ2B block = blocks human BAZ2B. Q9UIF8. AlphaScreen BAZ2B-H3K14Ac peptide displacement. Potency, µM (top dose mostly 114 µM), for the others: at the highest dose activity change, negative = inhibition, hits mostly inhibitors. 4.4% of 360,000 active. AID 504333; further: on the % scale 0 is the no-effect control and ±100 the full control effect; nearly all actives have a fitted effect of over 60% in size
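Compounds, titrated to a top concentration of 110 uM, were incubated 30 min at room temperature with preformed BAZ2B/acetyl-K14 H3 peptide complex (50 nM each). Proximity signal was measured by AlphaScreen after 20 min with beads.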
JMJD2A Tudor inh = blocks the human JMJD2A Tudor domain. O75164. AlphaScreen JMJD2A-Tudor / H3K4me3 peptide binding. Potency, µM (highest dose often 114 µM), inactives show at the top dose activity change, negative = inhibition, usual class: inhibitors. 4.4% of 390,000 active. AID 504339; further: on the % scale 0 is the no-effect control and ±100 the full control effect; nearly all actives have a fitted effect of over 50% in size
G9a block = inhibitors of human histone lysine methyltransferase G9a | Q96KQ7 | Potency, µM (doses to about 102 µM), for inactives: at the highest dose activity, negative = inhibition, most hits filed as inhibitors | AID 504332 | 8.8% of 350,000 active | G9a H3K9 monomethylation, AlphaScreen, 2 h; further: on the % scale 0 is the no-effect control and ±100 the full control effect; nearly all actives have a fitted effect of over 75% in size
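AlphaScreen read-out: biotin-H3K9 peptide (500 nM) methylation by 20 nM enzyme with 20 uM SAM, 2 h at room temperature after 15 min compound preincubation; anti-monomethyl H3K9 antibody plus donor/acceptor beads, 10 min dark.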
HP1b binding inh = blocks HP1-beta chromodomain binding to methylated histone tails. 0.56% of 390,000 active. AlphaScreen HP1-beta / biotin-H3K9me3 peptide binding. P83916. AID 540317. Potency, µM (doses to about 114 µM), for the others: at the top dose activity change, negative = inhibition, most hits filed as inhibitors; further: nearly all actives have a fitted effect of over 70% in size
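Compound inhibition of the preformed complex between 50 nM HP1-beta and 50 nM biotinylated H3K9me3 peptide was read by AlphaScreen. Buffer was PBS pH 7.4 with 0.01% Tween-20. Incubations ran 30 min at room temperature, with 10 ug/mL donor/acceptor beads.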
Starred values were filed as active, the others as inactive; ? = inconclusive; nt = no result shown; ! = a repeat was not active; [ ] = dose if it differs, or a comment. The call rests on the fitted dose curve; in most records, active means well fitted curve in the direction sought with a large enough effect; inconclusive means small, poorly fitted or top-dose-only effect, or another doubt; inactive means no such curve, though single readings can be large; an effect the other way counts as inactive or inconclusive. Potency means the concentration at half of the fitted maximal effect.

SMILES | Sfp inh | BAZ2B block | JMJD2A Tudor inh | G9a block | HP1b binding inh
Cc1cccc(-c2noc(-c3ccccc3OCC(=O)Nc3ccc([N+](=O)[O-])cc3)n2)c1 | nt | -34% | 28µM* | ? | -15%
Cc1cc2oc(C(=O)Nc3ccc(S(=O)(=O)Nc4onc(C)c4C)cc3)cc(=O)c2cc1C | nt | 3% | -26% | 8%[59 µM] | 1%
COc1cccc(C(=O)NC(=S)Nc2ccc(Cl)c(C(=O)O)c2)c1 | ? | ? | -20% | ? | -14%
CCOCCCn1cc(C(=O)c2cc(Br)ccc2O)cc(C#N)c1=O | 1% | 56µM* | -8% | -28%[59 µM] | 27%
COc1ccc(C(=O)OCC(=O)c2ccc(Br)s2)c(OC)c1 | nt | 3% | 10% | 7% | 52%
COC(=O)COc1ccc2cccc(-n3cnnn3)c2c1 | 22% | -15% | ? | 26%[59 µM] | -19%
Cc1ccc(-n2c(CNc3ccc(C)c(Cl)c3)n[nH]c2=S)cc1 | 6% | ? | ? | 50µM* | 11%
S=C(c1cn(Cc2ccc(Br)cc2)c2ccccc12)N1CCOCC1 | 23% | ? | 25µM* | ? | ?
CCN1CCCc2cc(CN(CCN3CCOCC3)C(=S)Nc3ccc(OC)c(Cl)c3)ccc21 | -2% | ? | ? | 50µM* | 18%
Cc1ccc2nc(-c3ccc(NC(=O)COC(=O)c4ccc([N+](=O)[O-])o4)cc3)sc2c1 | -3% | -2% | -8% | 22%[59 µM] | 24%
N=C(N)Sc1nc(N2CCCCC2)nc(N2CCCCC2)n1 | -20% | 79µM* | -14% | 9%[12.7 µM] | 30%
COc1ccc(/C=N/Nc2ccc(C(F)(F)F)cc2[N+](=O)[O-])cc1O | -3% | ? | 89µM* | ? | ?
CC1=CC(C)(C)Nc2ccccc21 | 79µM* | 50µM*! | ? | 6%[0.501 µM] | 24%
CCN(CC)S(=O)(=O)c1ccc(N2CCOCC2)c(NC(=O)COc2ccccc2)c1 | -2% | 0% | 1% | -32% | 49%
C/C(=N\N1CCN(c2ccc(Cl)cc2)CC1)c1cccc([N+](=O)[O-])c1 | -14% | ? | ? | 22µM* | -17%
CCn1nc(C)cc1-c1nnc(Sc2ncc([N+](=O)[O-])s2)n1C | 45µM* | -12% | ? | 6.3µM* | 19%
CC(C)(C)c1ccc(S(=O)(=O)/C=C/C#N)cc1 | nt | nt | nt | 0.95µM* | nt
COc1ccc(-n2nc(C(=O)Nc3ccc(Cl)cn3)c3c4ccccc4n(C)c3c2=O)cc1 | nt | nt | 0% | 2%[59 µM] | 33%
CSC1=C(C#N)C2(CCCCC2)C(C(=O)Nc2ccccc2)=C(C)N1 | nt | nt | -27% | nt | 18%
O=C(CSc1ncnc2nc[nH]c12)c1ccc([N+](=O)[O-])cc1 | 45µM* | 79µM* | -32% | nt | 15%
C=C(C)C(=O)N1CC2(CC(c3cccc(NC(=O)CCCCC)c3)=NO2)C[C@H]1C(N)=O (some centres not stated) | 1% | -2% | -14% | -5%[12.7 µM] | 24%
COCCN(C(=O)c1cc2c(s1)CCC2)c1c(N)n(CC(C)C)c(=O)[nH]c1=O | nt | 56µM* | ? | -45%[12.7 µM] | 20%
COc1ccc(Cl)cc1NC(=S)NNC(=O)c1cccs1 | 16% | -29% | ? | 28µM* | 1%
O=C(Nc1nnc(-c2ccc(F)cc2)o1)c1cccc([N+](=O)[O-])c1 | 14% | ? | 0% | -37% | 15%[57 µM]
CC1(C)Cc2noc(N)c2C(C)(C)N1O | ? | -7% | 32µM* | ? | 17%
SMILES | Sfp inh | BAZ2B block | JMJD2A Tudor inh | G9a block | HP1b binding inh
CCc1ccc(C(=O)/C=C/c2cnn(C)c2C)s1 | 20% | -5% | 1% | -3%[59 µM] | 29%
O=C(Nc1ccccc1N1CCCC1)C1CCN(S(=O)(=O)c2cccc(C(F)(F)F)c2)CC1 | nt | ? | ? | 14µM* | 43%
O=C(CSc1ccc(-c2ccccn2)nn1)NCc1ccc(F)cc1 | -2% | 3.2µM* | 7.9µM* | -16% | 12%
NS(=O)(=O)c1cccc(NC(=S)NC(=O)c2cccc([N+](=O)[O-])c2)c1 | 50µM* | -10% | -20% | nt | ?
COc1ccc(C(=O)NCC(c2cccnc2)N2CCc3ccccc32)cc1 (configuration not stated) | nt | -2% | -22% | ? | 22%
COc1cc(/C=C/C(=O)N(C)c2ccccc2C(=O)O)cc(OC)c1OC | 12% | -3% | 0% | 29%[0.501 µM] | 42%
NC(C(=O)O)C1ON=C(Cl)C1O (configuration not stated) | nt | nt | 79µM* | nt | 44%
Cc1nc2cccnc2n1-c1cccc(C(=O)NCc2cccc(Cl)c2)c1 | nt | -11% | -8% | -5%[59 µM] | 10%
Nc1nc(-c2ccccc2)cs1 | -3% | -3% | -26% | ? | ?
